An excerpt weighted towards active compounds, which were near 8% of everything screened.
SW480 rereplic: A quantitative high throughput screen for small molecules that induce DNA re-replication in SW480 colon adenocarcinoma cells; SW480 DNA re-replication, Hoechst DNA content imaging, 48 h; Potency, µM (titrated, usually from 46.1 µM), without a hit: at the highest dose re-replication activation, actives largely listed as activators; 340,000 compounds, 1.8% hits; also: % of control where 0% means no effect; nearly all actives have a fitted effect of over 55% in size
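DNA re-replication was detected as more nuclei of elevated Hoechst intensity after 48 hr exposure to compound (23 nL pinned per well of 250 cells).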
KB-3-1 cytotox: qHTS assay for MDR1-selective chemotherapeutics: Primary screen using the parental adenocarcinoma cell KB-3-1; KB-3-1 viability, CellTiter-Glo ATP luminescence, 72 h; Potency, µM (doses to about 46.1 µM), hits mostly cytotoxic; 400,000 compounds, 1.4% hits; also: % is scaled to controls: 0 for no effect and ±100 for the full control effect; nearly all actives have a fitted effect of over 60% in size
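72 h, 37 °C compound treatment of KB-3-1 parental cells; CellTiter-Glo added, 10 min, luminescence read. Data corrected against DMSO-only plates and normalized before curve fitting.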
HT1080 IDH1KD tx: qHTS for induction of synthetic lethality in tumor cells producing 2HG: qHTS for the HT-1080-IDH1KD cell line; HT-1080 IDH1 knockdown viability, ATP luminescence, 48 h; Potency, µM (top dose mostly 46.1 µM), inactives show at the top dose activity, negative = toxicity, actives largely listed as cytotoxic; 360,000 compounds, 2% hits;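 also: 0% = DMSO wells and -100% = cell-free medium wells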
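Knockdown cells (IDH1KD HT-1080) received compounds 2 h after plating at 750 cells/well and were kept 48 h at 37 °C in 5% FBS RPMI. A CellTiter-Glo luminescence read gave % activity for curve fitting.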
MCF10A rerep: A quantitative high throughput screen for small molecules that induce DNA re-replication in MCF 10a normal breast cells; AID 624296, 2012; Potency, µM (titrated, usually from 46.1 µM), without a hit: top-dose activity, positive = re-replication, most hits filed as activators; MCF 10A DNA re-replication, Hoechst nuclear intensity, 48 h; 350,000 compounds, 2.9% hits; also: % of control where 0% means no effect; nearly all actives have a fitted effect of over 50% in size
KB-V1 cytotox: qHTS assay for MDR1-selective chemotherapeutics: Primary screen using the drug-selected MDR subline cells KB-V1; AID 1347076, 2019; Potency, µM (doses to about 46.1 µM), actives largely listed as cytotoxic; KB-V1 MDR cells viability, CellTiter-Glo, 72 h; 400,000 compounds, 3.4% hits; also: % is scaled to controls: 0 for no effect and ±100 for the full control effect; nearly all actives have a fitted effect of over 60% in size
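KB-V1, DMEM (no phenol red) + 10% FBS; cpd pin-transferred, titration series; 72 h, 37 degrees C; CellTiter-Glo, luminescence. Data normalized, curve-fit.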
HT1080NT lethal: qHTS for induction of synthetic lethality in tumor cells producing 2HG: qHTS for the HT-1080-NT fibrosarcoma cell line | 360,000 compounds, 1.6% hits | HT-1080-NT fibrosarcoma viability, CellTiter-Glo ATP luminescence, 48 h | Potency, µM (titrated, usually from 46.1 µM), inactives show top-dose activity, negative = less viability, most hits filed as cytotoxic;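 also: NT is the 2HG producing partner of a matched IDH1 knockdown line; 0% = DMSO-treated cells and -100% = media-only wells without cells; nearly all actives have a fitted effect of over 55% in size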
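750 cells/well, RPMI + 5% FBS; 2 h settle, compound pin-transfer, 48 h at 37 degrees C. CellTiter-Glo 10 min RT, luminescence. Normalized to DMSO and media-only wells.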
* = called active by the depositor; i = inactive; ? = inconclusive; · = no result given. Calls follow the shape of the dose curve; as a rule, active = well fitted curve in the direction sought with a large enough effect; inconclusive = small, poorly fitted or top-dose-only effect, or another doubt; inactive = no such curve, though single readings can be large; an effect the other way counts as inactive or inconclusive. Potency is read from the fitted curve at half-maximal effect.

SMILES | SW480 rereplic | KB-3-1 cytotox | HT1080 IDH1KD tx | MCF10A rerep | KB-V1 cytotox | HT1080NT lethal
O=C(N/N=C/c1sc(N2CCOCC2)nc1-c1ccccc1)c1cccc(S(=O)(=O)N2CCCC2)c1 | 5.1% | 3.66µM* | ? | 14.6µM* | ? | -3.5%
CC(=O)Cc1nsc(NC(=O)c2ccc(-c3cccc(Cl)c3)o2)n1 | ? | ? | ? | 10.3µM* | i | -22.8%
Fc1ccc(NC(=S)N2CCCCC2)cc1 | -8.8% | i | 20.5% | -5.3% | ? | 15.4%
COc1ccc(C(=O)N2CCc3cc(OC)c(OC)cc3C2c2ccc(OC)c(OC)c2)cc1OC (centres undefined) | 4.3% | i | -21.5% | -17.6% | i | -23.1%
c1ccc(C2=NN(c3ccccc3)C(c3ccco3)C2)cc1 (centres undefined) | ? | ? | 9.5% | ? | ? | 8.5%
CN(C)CCCOc1ccc2c(c1)Sc1ccccc1CC2=O | 0.0% | i | 1.4% | ? | 10.3µM* | 1.9%
COCCNC(=O)C1CCN(c2nc3ccccc3nc2C(F)(F)F)CC1 | · | i | · | · | i | ·
CCOc1ccccc1/C=N/Nc1ccnc(=O)[nH]1 | 5.2% | i | -0.5% | 3.1% | i | -15.5%
Oc1ccc(-c2nc3ccccn3c2NCc2ccc3c(c2)OCO3)cc1 | -2.2% | i | -11.7% | -6.0% | ? | -16.9%
COc1ccc2cc(C(=O)NCc3ccco3)c(=O)oc2c1 | -4.6% | i | -10.6% | 10.6% | i | -10.7%
CC(C)n1nc(C(=O)Nc2cccc(S(=O)(=O)NCc3ccco3)c2)c2ccccc2c1=O | -0.2% | ? | -6.1% | 11.3% | 20.6µM* | -12.8%
O=C(Cc1ccc(-c2ccccc2)cc1)NCc1ccccc1 | 1.3µM* | 0.082µM* | ? | 0.116µM* | 0.291µM* | ?
CCCCc1c(-c2ccccc2OC)ncn1CCc1ccccc1OC | · | ? | 13µM* | · | 8.2µM* | 18.4µM*
CCN1CCc2nc3sc(C(=O)c4ccc(F)cc4)c(N)c3cc2C1 | · | i | · | · | i | ·
CCc1ccc2c(c1)c1nc(C)sc1n2CC(=O)OC | -4.6% | i | 2.1% | -7.2% | i | 2.5%
O=c1/c(=C\c2cccc(O)c2)sc2nc(-c3ccccc3)c(-c3ccccc3)n12 | -6.4% | i | 23.2% | 4.61µM* | i | ?
CCCCC[n+]1ccn(-c2nc3ccccc3nc2[N-]S(=O)(=O)c2ccccc2)c1 | -6.0% | i | -2.9% | 2.1% | i | -9.7%
O=C(NCc1ccco1)c1ccc2ccccc2n1 | -3.7% | i | 28.9% | 0.3% | i | 22.3%
Cc1cc([N+](=O)[O-])ccc1NCc1cccc2ccccc12 | 2.4% | i | -0.8% | -0.2% | 13µM* | ?
COc1ccccc1-n1cnc2cc(NC(=O)c3ccco3)ccc21 | 3.3% | ? | ? | 0.4% | ? | 11.2µM*
Cc1nc2c3cc(F)ccc3n(CCN3CCCCC3)c2s1 | ? | ? | ? | 23.1µM* | i | 20.6µM*
CCOc1ccc(N=Nc2ccc(O)c3ncccc23)cc1 | ? | i | ? | ? | i | ?
CC(C)(C)CC(C)(C)NCC(O)COc1c(F)cc(Br)cc1F (centres undefined) | ? | ? | 20.6µM* | 0.2% | 20.6µM* | 20.6µM*
Cc1cc(N2CCCC2)ccc1/C=C1/C(=O)N(C)C(=S)N1C | 14.6µM* | ? | -18.1% | 2.5% | ? | ?
CCCCCCCCNC(=O)/C(C#N)=C/c1ccc(SC)cc1 | 2.06µM* | i | -0.2% | -13.8% | 20.6µM* | -2.0%
SMILES | SW480 rereplic | KB-3-1 cytotox | HT1080 IDH1KD tx | MCF10A rerep | KB-V1 cytotox | HT1080NT lethal
COC(=O)C1=C(C)N(c2ccc(OC)c(OC)c2)C(=O)C1 | -2.1% | i | ? | ? | i | ?
O=C1Cc2ccccc2Sc2cc(OCCCN3CCCCC3)ccc21 | 23.1µM* | i | 6.7% | ? | ? | -3.3%
Cc1cccc(-n2c(SCC(=O)N3CCCC3)nnc2-c2ccccn2)c1C | 0.6% | i | 25.0% | -2.0% | i | 3.8%
Cc1ccc(Cc2c(-c3ccco3)nc3c4ccccc4ccn23)cc1 | · | i | 20.6µM* | · | ? | 23.1µM*
CCOC(=O)c1ccc(N2C(=O)C=CC2=O)cc1 | ? | i | -11.8% | ? | i | ?
CCOc1cc(/C=N/Nc2nc3ccccc3[nH]2)cc(Br)c1OCC(=O)N(C)C | 1.8% | ? | ? | ? | ? | ?
FC(F)(F)c1cc(Cl)c2nc(-c3ccccc3)cn2c1 | 0.9% | i | -13.6% | 14.6µM* | i | -15.0%
CCN1CCN(c2cc(C)c3cc(NC(=S)NCCN(C)C)ccc3n2)CC1 | -5.8% | i | ? | 5.6% | i | -20.2%
O=C(/C=N/O)NCc1cccnc1 | 13µM* | i | 17.4% | 14.6µM* | i | 0.0%
O=C(/C=C/c1ccco1)Oc1cccc2cccnc12 | ? | i | 20.6µM* | 5.3% | i | ?
CCOc1cc(S(=O)(=O)N2CCN(S(=O)(=O)CC)CC2)c(OCC)cc1-n1cnnn1 | -30.4% | i | 8.3% | 16.8% | i | -1.8%
COc1ccc(N(C)C(=O)c2ccc3nc(-c4ccccc4)c(-c4ccccc4)nc3c2)cc1 | 9.7% | ? | -18.7% | ? | 20.6µM* | -23.7%
CC(=O)c1ccc(NC(=O)c2cc(Cl)nc3ccccc23)cc1 | -3.0% | i | -8.9% | ? | i | -0.8%
Cc1onc(-c2ccccc2)c1C(=O)NC(=S)NNC(=O)c1ccccc1O | -5.2% | ? | 5.17µM* | 25.9% | ? | 8.2µM*
CCCCCOc1ccc(NC(=O)Cn2c(-c3nonc3N)nc3ccccc32)cc1 | · | i | · | · | ? | ·

Screens from PubChem.
